For 54 compounds, max response, negative = inhibition results are on record in PubChem BioAssay AID652054 (National Center for Advancing Translational Sciences (NCATS), 2013).

In all, about 360,000 compounds went through this assay and about 9,100 (2.5%) were called active. About 4% were inconclusive and are not listed. The list comes from a sample in which actives are over-represented; it also holds similar structures and randomly drawn compounds. Unmarked numbers belong to inactive results. No stated cut-off is given here; in the data, active means max response below about -50%; inconclusive means no clear call, values can overlap the other calls; inactive means above that.
On the % scale 0 is the no-effect control and ±100 the full control effect.

Chain of D(3) dopamine receptor (Homo sapiens) (P35462 whole entry, looked up): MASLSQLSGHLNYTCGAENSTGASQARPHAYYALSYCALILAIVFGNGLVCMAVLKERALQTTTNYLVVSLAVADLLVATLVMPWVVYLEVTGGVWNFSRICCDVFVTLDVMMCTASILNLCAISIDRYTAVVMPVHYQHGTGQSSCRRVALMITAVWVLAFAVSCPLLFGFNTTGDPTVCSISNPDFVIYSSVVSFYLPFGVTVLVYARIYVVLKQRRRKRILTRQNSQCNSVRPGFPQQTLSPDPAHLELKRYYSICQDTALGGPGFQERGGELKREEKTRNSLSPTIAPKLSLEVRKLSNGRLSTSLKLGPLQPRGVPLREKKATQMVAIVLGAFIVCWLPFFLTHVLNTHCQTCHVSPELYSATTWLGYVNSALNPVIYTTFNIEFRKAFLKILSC

The assay concerns the target D(3) dopamine receptor (Homo sapiens) (UniProt P35462). As to the kind of experiment: qHTS of D3 Dopamine Receptor Antagonist: qHTS. Particulars: D3R cells, DiscoveRx beta-arrestin luminescence, antagonist mode; hits give low values. Summed up:
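Cells expressing the human receptor were seeded at 1500 cells/well, incubated overnight at 37 degrees C in 5% CO2, then exposed to library compounds with dopamine controls for 90 minutes at 37 degrees C before luminescent detection.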
As to `CC(Nc1nc(N2CCOCC2)nc2ccccc12)c1ccccc1` (centres undefined), the max response, negative = inhibition was -1.04%. As for `CCCCN(Cc1ccccc1)C(=O)C1CCN(Cc2sccc2C)CC1`, the figure is -66.6% (active).

On to `Cc1cccc(C)c1NC(=O)C(c1ccc(C(F)(F)F)cc1)n1c(=O)c(-c2ccco2)nc2ccccc21` (centres undefined), for which the max response, negative = inhibition is -12.7%. As to `CC1(C(=O)Nc2ccc3c(c2)OCCO3)CSCC(=O)N1CCOc1ccccc1` (centres undefined), the max response, negative = inhibition is -1.68%. As for `Cc1c(NC(=O)c2cc(-c3ccc(Br)cc3)on2)c(=O)n(-c2ccccc2)n1C`, the figure is -15%; as for `CCOc1ccccc1C(=O)NC1CC2CCCC(C1)N2Cc1ccccc1` (centres undefined), -77.3% (active). With `COc1cc(NC(=O)NCC2CCN(Cc3ccc(C)cc3)CC2)cc(OC)c1OC`, the max response, negative = inhibition was -16.2%.

As to `Cc1ccc(S(=O)(=O)N/N=C\c2cc3c(cc2[N+](=O)[O-])OCO3)cc1`, the max response, negative = inhibition was -4.05%. As for `CCOc1ccc2[nH]c(=S)sc2c1`, the max response, negative = inhibition is -53% (active). As for `Cn1c(CCN2CCN(c3ccccn3)CC2)nc2cc(NS(=O)(=O)c3ccc(F)cc3)ccc21`, the figure is 0%; as for `CCN(CC)C(=O)C(C)N1c2cccc3cccc(c23)S1(=O)=O` (centres undefined), -22.2%; as for `Cc1ccc(S(=O)(=O)NC(=O)N2CCCN(Cc3ccc(F)cc3)CC2)cc1`, -51.3% (active). As for `CCCCC[C@H](C)N1C[C@@H](COCc2ccccc2)Oc2cc(N3CC[C@@H](N(C)C)C3)ccc2S1(=O)=O`, the figure is 18.9%. With `Cc1sc2nc(-c3ccccc3F)oc(=O)c2c1C`, the max response, negative = inhibition is 0%.

Consider `Cc1cc(C(=O)NC2CCN(Cc3ccccc3)CC2)n[nH]1`, for which the max response, negative = inhibition was -81.2% (active). As for `CC(=O)OC[C@@H]1CN(Cc2ccccc2)C[C@H](n2cnc3c(NCc4ccco4)ncnc32)O1`, the figure is 14.6%; as for `O=C(Nc1ccc(Cl)c(C(F)(F)F)c1)C1Cc2c(-c3ccccc3Oc3ccccc3)ccnc2O1` (centres undefined), 0%. For `O=C(COC(=O)c1ccc(F)cc1)NCC1COc2ccccc2O1` (centres undefined), the max response, negative = inhibition is -19.4%.

`COc1cccc(C(O)Cc2nc3ccccc3n2C)c1OC` (centres undefined): the max response, negative = inhibition was 9.46%.

On to `O=C(CN1CCN(C(=O)c2ccco2)CC1)Nc1ccc2c(c1)OCO2`, for which the max response, negative = inhibition is -5.37%. As for `Oc1c(CN2CCN(c3ccc(F)cc3)CC2)cc(Cl)c2cccnc12`, the figure is -59.7% (active); as for `CSc1ncnc2c1ncn2CCCNCc1ccco1`, 0.282%.

In the case of `Cc1ccc(S(=O)(=O)N2CCOCC2)cc1C(=O)Nc1ccccc1N1CCCC1`, the max response, negative = inhibition is 13.7%. As for `COc1cccc(CN(C)CC(O)COC(c2ccccc2)c2ccccc2C)c1` (centres undefined), the figure is -10.2%; as for `COc1ccc(OCCCCN2CCC(C)CC2)cc1`, -66.8% (active). As for `COc1ccc(/C=N/NC(=O)Nc2ccc3nsnc3c2)c(OC)c1`, the figure is -16.9%. As for `C[C@H]1Cn2cnc(C(=O)N[C@@H](Cc3c[nH]c4ccccc34)C(=O)OC(C)(C)C)c2C(=O)N1`, the figure is 5.11%.

For the compound `O=C(CN1CCOc2ccccc21)N1CCC(Cc2ccccc2)CC1`, the max response, negative = inhibition was 0%.

With `CCOC(=O)N1CCN(Cc2nc(Cc3cccc(C(F)(F)F)c3)no2)CC1`, the max response, negative = inhibition is -50.2% (active).

With `COc1cc(CCN=Cc2ccccc2O)c([N+](=O)[O-])cc1OC`, the max response, negative = inhibition was 2.41%.

`CC1(Oc2ccc(Cl)cc2)CCN(Cc2csc3ccccc23)C1` (centres undefined): the max response, negative = inhibition is -85.5% (active). `O=C(N/N=C/c1ccoc1)c1ccc(Cl)cc1Cl`: the max response, negative = inhibition is 9.92%.

For `CCOc1ccc(C2/C(=C(/O)c3ccc4c(c3)CC(C)O4)C(=O)C(=O)N2CCCn2ccnc2)cc1` (centres undefined), the max response, negative = inhibition was -12.2%. As for `O=C(Nc1cc(Br)ccc1F)c1nc[nH]c1C(=O)NCc1ccccc1`, the figure is -14.4%; as for `O=C(O)c1ccccc1-c1cccc2nncn12`, 0%. As for `Nc1cc(=O)c2[nH]cnc2[nH]1`, the figure is 15.5%; as for `CC(C)C[C@@H]1Cc2[nH][nH]c(=O)c2[C@H](CCc2ccccc2)O1`, -13%; as for `Cc1cccc(N2CCN(C(=O)c3cc4c(=O)[nH]c5ccccc5c4n3C)CC2)c1C`, 2.48%.

Consider `CCOC(=O)c1c(S(=O)(=O)NCC(=O)Nc2ccc(C)cc2)c(C)n(C)c1C`, for which the max response, negative = inhibition was -0.327%. As to `COc1ccc(NC(=O)CCCOc2ccc(C(C)=O)cc2)cc1S(=O)(=O)N1CCCCC1`, the max response, negative = inhibition is -5.42%. On to `Clc1cccc(Cl)c1OCCOCCNCc1ccccc1`, for which the max response, negative = inhibition was 43.5%.

As to `CCOC(=O)N1CCN(C(=O)C2CCN(Cc3ccc(OC)cc3OC)CC2)CC1`, the max response, negative = inhibition is 0.368%. As for `O=C(O)c1ccccc1/C=N/Nc1ccc(S(=O)(=O)Nc2ccc(Cl)cc2)cc1[N+](=O)[O-]`, the figure is 6.67%; as for `COC(=O)[C@]12CCCCC=C1N(CCC1=CCCCC1)C(=O)[C@H](CC(=O)N1CCSCC1)C2`, -7.56%. As for `CC1=C(C(=O)N2CCOCC2)CC(CC(=O)NCC2CCCCC2)C(=O)N1Cc1ccc(F)cc1` (centres undefined), the figure is -11.1%; as for `CC1(C2CC2)NC(=O)N(CC(=O)N2CCN(c3ccccc3F)CC2)C1=O` (centres undefined), -14.5%; as for `Cc1ccc(C)c(OCC(=O)NNC(=O)C2CCC2)c1`, 1.58%.

`COc1ccc(NC(=O)C(=O)NCC(c2ccco2)N2CCc3ccccc3C2)cc1` (centres undefined): the max response, negative = inhibition is 6.38%. On to `COc1ccc(/C=C2\SC(=S)N(CCC(=O)N3CCOCC3)C2=O)cc1OC`, for which the max response, negative = inhibition is -14.3%. As for `COC(=O)[C@@]12C[C@@H](CC(=O)NCCCCc3ccccc3)C(=O)N(CCc3ccc(OC)c(OC)c3)C1=CCC(C)(C)C2`, the figure is -7.78%; as for `Cc1ccc(S(=O)(=O)Nc2nc3ccccc3nc2N2CCc3ccccc3C2)cc1`, -50.8% (active); as for `Cc1noc(C)c1-c1ccc(C(=O)NCc2ccncc2)c2occc12`, -3.57%. As for `COc1ccc(N)cc1NC(=O)CN1CCOCC1`, the figure is 60.4%; as for `CC(C)Cn1cc(-c2cncc3nccn23)cn1`, 19.7%.
